# Compound activity deposited in PubChem by National Center for Advancing Translational Sciences (NCATS).
# TRPML1 blocker: blocks the human TRPML1 channel | AID 624415 | hit rate 0.02% among 390,000 | Q9GZU1 | activity change, negative = inhibition, % (concentration not given with the values) | TRPML1-inducible cells, Ca2+ dye fluorescence, FDSS; stronger effect = lower value; inhibition of EC80 agonist-evoked calcium signal; in the data active means activity change below about -50%; inconclusive means between about -30% and that limit;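 further: stimulus is agonist 54-4 at its EC80 concentration; on the % scale 0 is the no-effect control and ±100 the full control effect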
# Target sequence (Q9GZU1 whole entry, looked up): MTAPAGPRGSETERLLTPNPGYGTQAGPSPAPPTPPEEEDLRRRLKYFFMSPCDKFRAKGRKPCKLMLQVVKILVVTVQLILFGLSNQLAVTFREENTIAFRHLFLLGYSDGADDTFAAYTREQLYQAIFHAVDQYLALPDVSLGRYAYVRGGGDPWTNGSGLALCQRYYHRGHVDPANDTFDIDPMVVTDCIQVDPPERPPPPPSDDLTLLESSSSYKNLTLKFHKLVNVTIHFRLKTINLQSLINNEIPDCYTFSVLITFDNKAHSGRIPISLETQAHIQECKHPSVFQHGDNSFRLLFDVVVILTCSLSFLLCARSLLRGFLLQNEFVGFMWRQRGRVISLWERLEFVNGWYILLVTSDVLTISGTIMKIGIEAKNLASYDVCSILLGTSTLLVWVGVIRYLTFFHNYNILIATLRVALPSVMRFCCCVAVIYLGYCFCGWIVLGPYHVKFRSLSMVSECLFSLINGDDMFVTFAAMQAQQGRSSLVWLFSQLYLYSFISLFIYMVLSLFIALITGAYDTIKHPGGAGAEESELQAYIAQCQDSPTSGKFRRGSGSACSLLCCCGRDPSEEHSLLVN
#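 Calcium fluorescence in TRPML1-DL cells induced overnight with Tet: a 110 s read after compound pin addition, then a 110 s antagonist read after challenge with 54-4 at 4 uM final (EC80).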
# TRPML1 agonist: human mucolipin-1 channel agonism; Q9GZU1; TRPML1-expressing cells, Ca2+ dye fluorescence, FDSS; activation, % (no concentration beside the values); hit rate 0.12% among 410,000; in the data active means activation above about 50%; inconclusive means mostly about 30% to 49%; further: 0% is about no effect
#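 Kinetic FDSS Ca2+ read in Tet-induced TRPML1-DL cells (ABD Ca8 dye plus quencher, 45-90 min RT loading): baseline, then compound, then 110 s agonist window; EC80 agonist 54-4 at 4uM final added afterwards for a 110 s antagonist window.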
# TRPV1 ag: agonists of human vanilloid receptor 1 (TRPV1); Q8NER1; TRPV1-expressing cells, Fluo-8 calcium influx, agonist mode; activation, % at 8.33 µM; hit rate 0.19% among 320,000; AID 540275; in the data active means activation above about 80%; inconclusive means between about 30% and that limit; further: 0% is about no effect
#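 TRPV1-expressing cells were cultured overnight at 35.5C and loaded with Fluo-8 calcium dye for 40 to 90 min at room temperature. After a 10 s baseline, compound was added and calcium influx was read kinetically for 3 min (ex 480/em 520 nm).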
# TRPV1 PAM: human TRPV1 potentiation; Q8NER1; TRPV1-expressing cells, Fluo-8 calcium influx, capsaicin EC20 potentiation; potentiation, % at 8.33 µM; hit rate 0.02% among 320,000; AID 540277; in the data active means potentiation above about 80%; inconclusive means between about 30% and that limit; further: 0% is about no effect
#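 Fluo-8 calcium influx in TRPV1-expressing cells, kinetic read (ex 480/em 520 nm). Compound added and read 3 min for agonist activity, followed by capsaicin at EC20 final and 2 min further read for enhancement.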
# A-T KAP1 phos: potential ataxia-telangiectasia treatments restoring KAP-1 phosphorylation; F2112 A-T fibroblasts, KAP-1 phosphorylation AlphaLISA; neocarzinostatin DNA damage 30 min before lysis; Potency, µM (titrated, usually from 57.5 µM), for the others: at the highest dose activation, most hits filed as activators; hit rate 0.19% among 320,000; further: potency means the concentration at half of the fitted maximal effect; % of control where 0% means no effect; nearly all actives have a fitted effect of over 45% in size
#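 hTERT-immortalized A-T patient fibroblasts (F2112), 500 cells/well in OPTI-MEM, 1% FBS, got compounds for 60 min, then NCS for 30 min at 37C. Lysates were then assayed for phospho-KAP-1 by AlphaLISA (anti-pKAP1 donor, anti-KAP1 acceptor beads), 6 hr at 25C.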
# RGS4 inhibitor: inhibitors of human regulator of G protein signaling 4; Transcreener GDP fluorescence polarization, RGS4-accelerated GTP hydrolysis; Potency, µM (series often up to 114 µM), for the others: at the top dose activity change, negative = inhibition, hits mostly inhibitors; hit rate 0.039% among 390,000; P49798; further: potency means the concentration at half of the fitted maximal effect; on the % scale 0 is the no-effect control and ±100 the full control effect; nearly all actives have a fitted effect of over 75% in size
#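 MLSMR compounds (23 nl, pin-transferred) preincubated 10 min at room temperature with a 500nM (2x) first reagent, then RGS4 at 900nM (2x) plus Transcreener GDP mix added; fluorescence polarization (620/688 nm) read before and after 90 min at 30 °C.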
# An asterisk follows results filed as active; ? = inconclusive; · = not tested or not shown; [ ] = another dose, or the depositor's remark. Most compounds without a hit are left out; they make up all but 0.5% or so of the library. Unless noted, the call rests on the fitted dose curve; in most records, active means well fitted curve in the direction sought with a large enough effect; inconclusive means small, poorly fitted or top-dose-only effect, or another doubt; inactive means no such curve, though single readings can be large; an effect the other way counts as inactive or inconclusive.
SMILES,TRPML1 blocker,TRPML1 agonist,TRPV1 ag,TRPV1 PAM,A-T KAP1 phos,RGS4 inhibitor
Cc1nc(Nc2cccc(O)c2)c2oc3ccccc3c2n1,11,5,15,-29,11%,-7%
N#Cc1cc(-c2ccccc2)nc(NN)n1,0,1,-2,-3,-11%,13%
COc1ccc2nc(NC(=O)c3ccc(-n4nc(C)cc4C)cc3)sc2c1,9,68*,-4,-5,27%,-1%
O=C(CN1C(=O)NC2(CCCC2)C1=O)OCc1cc(=O)n2cc(Br)ccc2n1,-9,0,·,·,-5%,-21%[56.9 µM]
N/C(=N/OC(=O)c1ccccc1F)c1nonc1N,6,1,7,-6,0%,10%
Cc1cc(C)c(S(=O)(=O)c2ccccc2C)c(OCCO)n1,20,-1,5,19,-5%,5%
O=C(NCc1ccccc1Cl)C1CCCN(c2ncnc3c2nc2n3CCCCC2)C1 (stereo unspecified),-4,1,81*,-9,-7%,39%
Cc1nc2c(cnn2-c2ccccc2Cl)c(=O)n1-c1ccc(C(C)C)cc1,-11,94*,0,?,-3%,11%
CCNc1nc(CC)nc2c1oc1ccccc12,-10,3,88*,-20,2%,-15%
COC(=O)c1ccc(CSc2cc(C)c3ccccc3n2)o1,2,4,2,0,32µM*,-18%
C=C(C)C(=O)Oc1ccc(N2C(=O)CCC2=O)cc1,51,-1,1,-20,22µM*,-8%
O=C(Nc1cccnc1)c1ccc(N2CCCC2)c([N+](=O)[O-])c1,9,0,84*,-17,-1%,-25%
Cc1cccc(-n2cc(-c3ccccc3)c3c(N4CCOCC4)ncnc32)c1,-14,2,24,-8,3%,-12%
